Compounds with a hit are over-represented: about 1.5% of the library has one in this group of screens.
TrxR1 substrate = qHTS Assay for Substrates of Mammalian Selenoprotein Thioredoxin Reductase 1 (TrxR1): qHTS; purified TrxR1 substrate turnover, NADPH consumption readout; Potency, µM (doses to about 114 µM), inactives show at the highest dose activity change, negative = substrate turnover; 390,000 tested, 0.01% active; also: potency is read from the fitted curve at half-maximal effect; nearly all actives have a fitted effect of over 50% in size
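Rat TrxR1, dispensed at 90 nM, was prereduced with 400 uM NADPH (final) for 5 min at ~22 deg C, then incubated with compound 15 min before 400 uM selenite. A first-read NADPH fluorescence drop versus no-compound background flagged substrates.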
USP1 inh = Inhibitors of USP1/UAF1: Primary Screen; Ubiquitin carboxyl-terminal hydrolase 1 (Homo sapiens), O94782; 390,000 tested, 0.23% active; recombinant USP1/UAF1, Ub-Rhodamine cleavage fluorescence; Potency, µM (top dose mostly 57.1 µM), for the others: top-dose activity change, negative = inhibition, most hits filed as inhibitors; also: potency is read from the fitted curve at half-maximal effect; nearly all actives have a fitted effect of over 60% in size
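Step one: compound is pinned into 1nM USP1/UAF1 in HEPES pH 7.8 buffer with TCEP. Step two: 15 min room-temperature incubation. Step three: Ub-Rho (150nM final) starts cleavage, tracked by fluorescence over six one-minute reads.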
GALK inh = qHTS Assay for Inhibitors of Human Galactokinase (GALK). Purified GALK, Kinase-Glo residual ATP luminescence. 270,000 tested, 0.007% active. P51570. Potency, µM (top dose mostly 57.5 µM), without a hit: top-dose activity change, negative = inhibition, usual class: inhibitors; also: potency is read from the fitted curve at half-maximal effect
Target sequence (P51570 whole entry, looked up): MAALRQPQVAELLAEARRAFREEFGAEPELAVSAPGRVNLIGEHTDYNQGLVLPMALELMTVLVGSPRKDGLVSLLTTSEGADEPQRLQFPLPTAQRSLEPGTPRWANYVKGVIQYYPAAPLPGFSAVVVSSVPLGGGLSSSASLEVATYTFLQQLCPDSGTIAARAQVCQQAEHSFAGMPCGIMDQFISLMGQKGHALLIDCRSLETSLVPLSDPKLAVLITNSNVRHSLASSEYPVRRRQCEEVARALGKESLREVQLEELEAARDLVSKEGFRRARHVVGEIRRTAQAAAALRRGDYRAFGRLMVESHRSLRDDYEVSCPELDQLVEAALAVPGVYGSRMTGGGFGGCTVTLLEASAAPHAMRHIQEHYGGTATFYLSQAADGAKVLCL
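Quantitative HTS: GALK 5 nM, ATP 35 uM, galactose 100 uM, 1 h room temperature, then luciferase-based ATP detection.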
Coupling enz = qHTS Assay for Inhibitors of Fructose-1,6-bisphosphate Aldolase from Giardia Lamblia: Coupling assay counterscreen | coupling enzyme system counterscreen, AmpLite Red fluorescence | activity change, negative = inhibition, % at 58.2 µM, hits read low | 290,000 tested, 0.67% active | AID 2472, 2010; in the data active = activity change below about -30%
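Final compound at 57.5 uM, incubated 10 min at RT with coupling enzyme reagent (glyceraldehyde-3-phosphate), then 20 min with substrate and AmpLite Red detection. Fluorescence read at 525/598 nm; tests interference with the coupling assay, not aldolase inhibition.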
TrxR1 inh = qHTS Assay for Inhibitors of Mammalian Selenoprotein Thioredoxin Reductase 1 (TrxR1): qHTS. Thioredoxin reductase 1, cytoplasmic (Rattus norvegicus), O89049. recombinant rTrxR1, NADPH fluorescence consumption, selenite substrate. Potency, µM (series often up to 114 µM), for the others: at the highest dose activity change, negative = inhibition, actives largely listed as inhibitors. 390,000 tested, 1% active; also: potency is read from the fitted curve at half-maximal effect; nearly all actives have a fitted effect of over 65% in size
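Rat TrxR1 (90 nM in the dispensed reagent) was pre-reduced with 400 uM NADPH for 5 min at room temperature, then incubated with compound for 15 min. After 400 uM selenite was added, NADPH fluorescence (Ex 340/Em 450 nm) was followed for 8 min.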
Active calls of the source: *; ? = inconclusive; · = not tested or not shown; [ ] = remark or other dose. Unless noted, calls follow the shape of the dose curve; as a rule, active = well fitted curve in the direction sought with a large enough effect; inconclusive = small, poorly fitted or top-dose-only effect, or another doubt; inactive = no such curve, though single readings can be large; an effect the other way counts as inactive or inconclusive. % is scaled to controls: 0 for no effect and ±100 for the full control effect.

SMILES	TrxR1 substrate	USP1 inh	GALK inh	Coupling enz	TrxR1 inh
Cc1ccc(CN(C)C(=O)C2CCCN2C(=O)c2cccs2)o1 (stereo not given)	9%	-15%	3%	1	10µM*
COC(=O)CCCC1=CC2=CC(=O)C(C)(OC(=O)c3cccs3)C(=O)C2=CN1C1CCCC1 (stereo not given)	-12%	?	-2%	-43*	-9%
Oc1ccc2ccccc2c1/C=N/c1nc2c(s1)CCCC2	-12%	-8%	-3%	-40*	-26%
COc1ccccc1Oc1c(C)oc2c(CN3CCN(C)CC3)c(O)ccc2c1=O	·	·	0%	0	·
O=C(Nc1nccs1)c1cc(-c2ccco2)nc2ccccc12	14%	-24%	0%	2	-7%
COc1cc(N2C(=O)C=CC2=O)c(OC)cc1Cl	-2%	-15%	-1%	1	3.2µM*
COC(=O)Oc1c(Br)c(=O)oc2ccccc12	-2%	-22%	·	·	7.9µM*
COc1cc(S(=O)(=O)O)c(C)cc1N=Nc1c(O)ccc2cc(S(=O)(=O)O)ccc12	-10%	·	·	·	-3%
O=c1[nH]cnc2n[nH]nc12	0%	·	·	·	11%
Cn1cc(/C=C/c2cc[n+](C)cc2)c2cc(F)ccc21	-19%[57.1 µM]	28µM*	-1%	-17	18%[57.1 µM]
COc1ccc(NC(=O)c2nc(S(=O)(=O)Cc3cccc(C)c3)ncc2Cl)c(OC)c1	2%	-7%	-2%	·	13%
CC(C)c1ccc(C(=O)C[N+]2(C)CCOCC2)cc1	15%	·	·	·	24%
O=C(Nc1cccc(N=Cc2cc(Br)cc(Br)c2O)c1)c1ccco1	-5%	28µM*	·	-7	-23%
O=C(c1ccccc1)N(Cc1cccc(Br)c1)C1CCS(=O)(=O)C1 (stereo not given)	8%	-13%	-2%	0	20%
C=C1CCC[C@]2(C)C[C@H]3OC(=O)[C@H](CNCCc4ccccc4OC)C3CC12 (stereo not given in full)	·	·	·	0	·
CCCCCCCCCC[n+]1ccc(/C=C/c2ccc(N(C)C)cc2)c2ccccc21	-14%	·	·	·	?
C1=Cc2ccccc2/C1=C\c1ccc2c(c1)OCO2	-3%	·	·	·	-13%
O=C(C[n+]1cccc(Br)c1)c1cc(Cl)ccc1Cl	2%	·	·	·	11µM*
CC1CCN(S(=O)(=O)c2cc3c4c(c2)CC(=O)N4CCC3)CC1	-1%[57.1 µM]	-24%	·	·	17%[57.1 µM]
C[C@H](Cc1nc2c(cnn2-c2ccccc2Cl)c(=O)[nH]1)C(F)(F)F	·	·	·	-6	·
CCC(C)(C)n1nnnc1C(c1cc2cccc(C)c2[nH]c1=O)N1CCCC1 (stereo not given)	8%[57.1 µM]	-23%	0%	-4	?
C(=C\c1c[nH]c2ccccc12)/c1ccc2ccccc2n1	6%	·	·	·	-12%
CCOc1ccc(/C=C/c2ccc3ccccc3n2)cc1OCC	-8%	·	·	·	-15%
COc1cc(OC)c(/C=C/c2ccc3ccccc3[n+]2C)c(OC)c1	-14%	·	·	·	17%
CC(=O)C1=C(c2ccc(Br)cc2)C(=O)c2ccccc2C1=O	-25%	-11%	-2%	-70*	19%
CC1C/C(=C/c2ccncc2)C(=O)/C(=C/c2ccncc2)C1 (stereo not given)	3%	?	-14%	3	14µM*
CN1CCN(c2ncc3nc(-c4cc(F)cc(F)c4)c(=O)n(CCC#N)c3n2)CC1	·	·	·	4	·
COc1ccccc1NC(=O)c1nc(SCc2ccccc2F)ncc1Cl	-9%	·	·	·	15%[0.0914 µM]

High-throughput results: PubChem BioAssay, National Center for Advancing Translational Sciences (NCATS)
